Most compounds without a hit are left out; they make up all but 1.8% or so of the library.
PfHsp40 yeast: rescue of PfHsp40-mediated yeast toxicity | S. cerevisiae expressing PfHsp40, growth rescue, ATP luminescence | growth rescue, % at 12.5 µM | 340,000 tested, 0.68% active; in the data active means growth rescue above about 28%, passing the limit was not always enough;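 further: yeast W303a lacking pdr1 and pdr3 grown in galactose medium; growth measured after three days at 30 °C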
SSB-PriA inh: K. pneumoniae PriA-SSBct interaction inhibition; 430,000 tested, 0.6% active; inhibition, % at 33 µM; AlphaScreen SSBct-PriA binding, biotinylated peptide; AID 1272365; in the data active means inhibition mostly above about 37%, no sharp cut-off; inactive means mostly below about 20%
MazEF act: activators of E. coli MazEF toxin-antitoxin RNase; activation, % at 20 µM; 350,000 tested, 0.32% active; P0AE70; AID 504720; FAM/BHQ RNA-DNA oligo cleavage fluorescence, 5 h; in the data active means activation above about 50%
PrPC TRFRET: cell surface PrPC inhibition, primary TR-FRET screen; P04156; TR-FRET read-out; inhibition, % at 13.8 µM; 370,000 tested, 0.43% active; AID 720596; in the data active means inhibition above about 24%
PrP 5UTR inh: inhibition of PrP 5' UTR reporter expression; cell-based PrP 5' UTR mRNA reporter, plate reader; 340,000 tested, 0.35% active; AID 488862; inhibition, % (concentration not given with the values); in the data active means inhibition above about 52%
PrPC TRFRET cf: confirmation of inhibitors of cell surface human prion protein. shares compounds with PrPC TRFRET. cell surface PrPC level, TR-FRET. inhibition, % at 13.8 µM. 1,500 tested, 65% active. AID 743200; in the data active means inhibition above about 25%
LD9 tox: LD9 cell cytotoxicity, PrPc inhibitor counter-screen; shares compounds with PrPC TRFRET; LD9 cells cytotoxicity, luminescence viability; AID 743201; inhibition, % at 13.8 µM; 1,500 tested, 29% active; in the data active means inhibition above about 9.5%
A number is an active result; – = inactive; · = not tested or not shown.

SMILES	PfHsp40 yeast	SSB-PriA inh	MazEF act	PrPC TRFRET	PrP 5UTR inh	PrPC TRFRET cf	LD9 tox
COc1ccc(Nc2nc(N3CCCC3)c3ccccc3n2)cc1	–	35.0	–	24.5	–	31.4	23.8
COc1ccc2c(C)cc(SCc3c(C)noc3C)nc2c1	–	–	–	66.8	–	87.9	–
COc1cccc(C(=O)Nc2cc(C)nn2-c2nc3c(cnn3-c3ccc(C)cc3)c(=O)[nH]2)c1OC	·	–	·	·	·	·	·
NC(c1csc(Nc2ccc(C(=O)c3ccccc3)cc2)n1)C1CCCCC1 (centres undefined)	·	·	·	38.4	·	41.1	–
COc1ccc(O)c(C=Nc2cc(NC(C)=O)c(Cl)cc2Cl)c1	–	–	–	–	–	·	·
Cc1cc(N/N=C/c2ccc(F)cc2)nc(-n2nc(C)cc2C)n1	·	–	–	–	·	·	·
Brc1cc2[nH]cnc2c2ccccc12	–	–	–	60.8	–	78.8	–
O=C(N/N=C/c1ccc(O)cc1)c1ccc(COc2cc(Cl)ccc2Cl)o1	–	·	–	26.9	–	30.0	–
N#CC(C#N)=C1C=CC=CN1/C(=C\c1ccco1)C(=O)c1ccccc1	–	–	–	73.6	–	67.0	78.5
O=C(Nc1ccn(Cc2ccccc2F)n1)c1ccc(COc2ccccc2Cl)cc1	–	–	–	41.6	–	30.9	–
c1ccc(-c2cccc(CNc3nc(-c4ccccn4)nnc3-c3ccccc3)c2)cc1	·	·	·	33	·	36	25
O=C(c1cccnc1)N1CCC[C@H](S(=O)(=O)c2ccc(F)cc2)C1	·	–	·	·	·	·	·
COC(=O)CSc1nc(-c2ccccc2)nc2ccccc12	–	–	–	105.8	–	112.8	–
Nc1nc(-c2cccs2)c(-c2cccs2)s1	–	–	–	25	–	–	–
Cc1ccc(CNS(=O)(=O)c2c(C(=O)N3CCCCC3)c(C)n(C)c2C)cc1	–	–	–	–	–	·	·
O=C(Nc1nc(-c2ccccn2)cs1)c1cc2ccccc2o1	–	–	–	–	–	·	·
CCOc1ccc(NS(=O)(=O)c2cccc(C(F)(F)F)c2)cc1	·	–	·	·	·	·	·
CC(C)(C)c1cc(NC(=O)C2(C)CCN2C(=O)C2(c3ccccc3)CC2)no1 (centres undefined)	·	·	·	–	·	·	·
Cc1c(C(=O)Nc2cc(S(=O)(=O)N3CCOCC3)ccc2N2CCN(C)CC2)oc2ccccc12	–	–	–	–	–	·	·
O=C(NCc1ccccn1)Nc1cc(Cl)ccc1Cl	–	–	–	–	–	·	·
O=C1/C(=C/c2cccc([N+](=O)[O-])c2)CC/C1=C\c1cccc([N+](=O)[O-])c1	·	–	·	·	·	·	·
COc1ccc(NC(=O)Nc2ccc(Cc3ccncc3)cc2)c(OC)c1	–	–	–	26	–	–	–
O=S(=O)(C/C(=C/CO)S(=O)(=O)c1ccccc1)c1ccccc1	–	–	–	86	–	92	–
CCC(=O)N1CCN(c2ccc(-n3c(=O)ccc4cnc5ccc(-c6cnc7ccccc7c6)cc5c43)cc2C(F)(F)F)CC1	·	·	·	37.1	·	39.0	32.6
O=C1C=CC2C3C(=O)N(c4ccccc4)C(=O)C3C1N2Cc1ccccc1 (centres undefined)	–	–	–	49.5	–	–	98.9
SMILES	PfHsp40 yeast	SSB-PriA inh	MazEF act	PrPC TRFRET	PrP 5UTR inh	PrPC TRFRET cf	LD9 tox
Cc1cccc(NC(=O)c2cc(S(=O)(=O)N3CCc4ccccc43)cn2C)c1C	–	–	–	44	–	–	–
CC(C)C[C@H](NC(=O)c1[nH]cnc1C(=O)N[C@H](C)c1ccccc1)C(=O)OC(C)(C)C	–	–	–	27	–	–	–
Cn1c(SCC(=O)N2CCc3ccccc3C2)nnc1-c1ccncc1	–	–	–	41	–	–	–
COc1ccc2[nH]c(=O)c(CN(C(=O)C3CCCO3)c3ccc(C)c(C)c3)cc2c1 (centres undefined)	–	–	–	–	–	·	·
Cc1cc(C)c2nc(SC3CCOC3=O)cc(C)c2c1 (centres undefined)	–	–	–	77.5	–	86.5	–
CN(C)Cc1cc(C(C)(C)C)cc(N2CCOCC2)c1O	–	–	–	–	–	·	·
OC(CN1C2=NCCN2c2ccccc21)c1ccc2c(c1)OCO2 (centres undefined)	–	–	–	53	–	–	–
CC[C@@H](C(=O)[C@@H](C)[C@@H](O)[C@H](C)CCc1ccc(C)c(O)c1C(=O)O)[C@H]1O[C@](CC)([C@H]2CC[C@](O)(CC)[C@H](C)O2)C[C@@H]1C	184	–	–	75	–	69	44
COC(=O)c1sc(NC(=O)C2CCCCC2C(=O)O)c(C(=O)OC)c1C (centres undefined)	–	–	–	27.4	–	41.9	–
CC(C)(C)NC(=O)CSc1nc(-c2ccccc2)c(-c2ccccc2)[nH]1	–	–	–	–	–	·	·
Cc1ccc(NC(=O)c2nc(S(=O)(=O)Cc3ccccc3)ncc2Cl)cc1	–	–	–	84	–	56	92
O=C(COC(=O)CNC(=O)c1ccccc1F)NCCNC(=O)COC(=O)CNC(=O)c1ccccc1F	–	–	–	–	–	·	·
O=C(CCSC1=NCCCN1)c1ccc(F)cc1	–	–	–	–	–	·	·
COc1ccc(OC)c2sc(N(CC3CCCO3)C(=O)CN(C)S(C)(=O)=O)nc12 (centres undefined)	·	–	·	·	·	·	·
Cc1ccccc1OCC(=O)Nc1ccc(Cc2ccncc2)cc1	–	–	–	25	–	–	–
N#Cc1c(-c2ccccc2)nc(SCC(=O)Nc2ccccc2F)[nH]c1=O	–	–	–	–	–	·	·
COc1ccc(-c2cc(C(=O)NN=C/C(C)=C/c3ccccc3)[nH]n2)cc1	·	·	·	24.6	·	–	–
O=C(NCC(c1cccnc1)N1CCc2ccccc2C1)C(=O)Nc1ccc2c(c1)OCCO2 (centres undefined)	·	–	·	·	·	·	·
COc1ccc(-n2c(SCC(=O)N3CCOCC3)nc(O)c(Cc3ccccc3)c2=O)cc1	–	–	–	–	–	·	·
O=C(Nc1nc(-c2ccc(Cl)cc2Cl)cs1)c1ccccc1	·	–	·	·	·	·	·
COc1ccc(Nc2nc(NC(C)(C)C)nc(N3CCOCC3)n2)c(OC)c1	–	–	–	–	–	·	·
CC(=O)OC1CC2OC3C=C(C)CCC3(C)C1(C)C21CO1 (centres undefined)	·	·	·	90	·	101	32
Cc1c(C(=O)Nc2ccncc2)sc2nc(-c3ccc(F)cc3)cn12	–	–	–	56	–	53	12
N#Cc1c(-c2ccccc2)nc(SCC(=O)Nc2ccccc2)[nH]c1=O	–	–	–	27.7	–	39.4	–
CC(=O)N(c1ccccc1)C1CC(C)N(C(=O)c2ccccc2)c2ccccc21 (centres undefined)	–	–	–	–	–	·	·
CC(=O)Oc1ccc(C(=O)Nc2cccc(C(=O)c3ccc(C)c(C)c3)c2)cc1	–	–	–	35	–	–	–
